The structures appear in SMILES notation. Inconclusive results are not listed. Calls of active or inactive are those of the source. How the source made its calls, unless noted: active means hit-call score of the fitted dose curve at least 0.9, where 1 is the maximum; inactive means score below 0.9.

Test [1] can be described thus: CCTE_Shafer_MEA_acute_burst_percentage_mean: CCTE's Neural Acute Assay for Percentage of Spikes in a Burst, Shafer Lab (AID 2284017).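 On AC50: curve fitted for loss of signal so potency reflects decreased burst percentage.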 The procedure, abridged:
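Primary rat cortical neurons on 48-well MEA plates, treated on DIV 13 or 15 at 0.03-40 uM. Spikes detected at 8x rms noise at 37C; percent change from 40-min baseline to 40-min post-dose recording, fitted versus DMSO.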

Test [2] in a line: CCTE_Shafer_MEA_acute_burst_percentage_std: CCTE's Neural Acute Assay for Standard Deviation of Burst Percentage, Shafer Lab (AID 2284018).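 Further: fitted in the negative direction so actives lower burst percentage SD.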 In outline:
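Primary rat cortical neurons on 16-electrode MEA wells were recorded 40 min at baseline (DIV 13 or 15), then 40 min after compound (0.03-40 uM), at 37 C. Well value is SD across electrodes of spikes-in-bursts/total spikes; endpoint is percent change, DMSO-referenced.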

The nature of test [3]: CCTE_Shafer_MEA_acute_per_network_burst_spike_number_mean: CCTE's Neural Acute Assay for Average Number of Spikes in a Network Burst, Shafer Lab (AID 2284019).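 On AC50: curve fitted for loss of signal so actives reduce spikes per network burst.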 The procedure, abridged: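 Primary rat cortical neurons on 16-electrode MEA wells, DIV 13 or 15, 37 C; 40-min baseline then 40-min recording with compound (0.03-40 uM). Spikes per network burst (total spikes/number of bursts) expressed as percent change from baseline, DMSO reference.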

Test [4] in a line: CCTE_Shafer_MEA_acute_per_network_burst_electrodes_number_mean: CCTE's Neural Acute Assay for Mean Number of Electrodes in a Network Burst, Shafer Lab (AID 2284021).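 Further: curves fitted for decreases only so hits reduce electrodes per burst.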 The procedure, abridged:
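Primary rat cortical networks, mwMEA, 37 C. 20 min stabilization, 40 min baseline, compound 0.03-40 uM, 40 min re-record. Wells need >=10 active electrodes; percent change per well, negative fitting direction.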

A short description of test [5]: CCTE_Shafer_MEA_acute_cross_correlation_area: CCTE's Neural Acute Assay for Area of Cross Correlation, Shafer Lab (AID 2284024).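 Further: area under pooled inter-electrode spike cross-correlation near zero lag as percent change from own baseline; curves fitted for loss of cross-correlation area so actives lower synchrony.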 In outline:
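Plates equilibrated 20 min at 37 C, then 40 min baseline was recorded, compound was added (0.03-40 uM), and a further 40 min was recorded. Wells needed ≥10 active electrodes (≥5 spikes/min) on exposure day.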

Test [6] can be described thus: CCTE_Shafer_MEA_acute_cross_correlation_HWHM: CCTE's Neural Acute Assay for Cross Correlation at Half Width at Half Maximum, Shafer Lab (AID 2284026).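 Further: percent change per well from pre-dose baseline in spike cross-correlogram half width; hits are a decrease in cross-correlogram half width relative to DMSO.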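 On outcome: spontaneous network firing of rat primary cortical neurons on multiwell microelectrode arrays.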 In outline: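 Rat cortical neuron cultures on microelectrode arrays were equilibrated 20 min at 37 C, recorded 40 min at baseline, then 40 min after compound addition (0.03-40 uM, ≥3 wells). Spikes were detected at 8x rms noise after 300-5000 Hz band-pass filtering.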

The nature of test [7]: CCTE_Shafer_MEA_acute_synchrony_index: CCTE's Neural Acute Assay for Synchrony, Shafer Lab (AID 2284027).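 Further: network synchrony index of spontaneous spiking in primary rat cortical neurons on MEAs; fitted for loss of signal so actives lower synchrony relative to DMSO.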 The procedure, abridged:
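Primary rat cortical neurons on 16-electrode MEA wells were recorded 40 min at baseline (DIV 13 or 15) and 40 min after compound (0.03-40 uM) at 37 C. Synchrony index (0-1) expressed as percent change from baseline, versus DMSO.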

The target of test [8] is Estrogen receptor (Homo sapiens) (UniProt P03372). Description: CCTE_Deisenroth_AIME_384WELL_LUC_Active: CCTE's 384-well Estrogen Receptor Transactivation Assay with AIME metabolic competence (ERTA luciferase; metabolism positive), Deisenroth Lab (AID 2284030; active means hit-call score of the fitted dose curve at least 0.9, where 1 is the maximum). The procedure, abridged:
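AIME metabolism-positive mode: chemicals 0.002 - 200 uM, 2 h with alginate-bound PB/BNF-induced rat S9 → medium to VM7Luc4E2 ERTA, 24 h → luciferase. Positive fit vs 17beta-estradiol; n=4 typical.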

The nature of test [9]: CCTE_Deisenroth_AIME_384WELL_CTox_Active: Cytotoxicity Assessment (CTOX) in CCTE's 384-well Estrogen Receptor Transactivation Assay with AIME metabolic competence (metabolism positive), Deisenroth Lab (AID 2284037; active means hit-call score of the fitted dose curve at least 0.9, where 1 is the maximum;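 further: chemicals first conditioned 2 h by alginate-bound induced rat liver S9 before cells; activity means signal loss indicating cell death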). In outline: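 VM7Luc4E2 breast cells received medium pre-incubated 2 h with chemical over alginate microspheres holding induced male Sprague Dawley rat liver S9; viability read 24 h later by protease-substrate fluorescence. Loss of signal, bidirectional fit, 0.002–200 uM.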

Test [10] has as its target Estrogen receptor (Homo sapiens) (UniProt P03372). Description: CCTE_Deisenroth_AIME_384WELL_LUC_Inactive: CCTE's 384-well Estrogen Receptor Transactivation Assay without AIME metabolic competence (ERTA luciferase; metabolism negative), Deisenroth Lab (AID 2284038; active means hit-call score of the fitted dose curve at least 0.9, where 1 is the maximum;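 further: hits raise estrogen receptor luciferase signal so potencies reflect agonists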). The procedure, abridged:
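Chemicals (10-point series, 0.002 - 200 uM) were incubated 2 hours with alginate-water microsphere lids lacking S9, then the conditioned medium was transferred to VM7Luc4E2 breast cells for 24 hour. Luciferase induction was read by bioluminescence, fitted upward relative to 17beta-estradiol.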

Test [11] can be described thus: CCTE_Deisenroth_AIME_384WELL_CTox_Inactive: Cytotoxicity Assessment (CTOX) in CCTE's 384-well Estrogen Receptor Transactivation Assay without AIME metabolic competence (metabolism negative), Deisenroth Lab (AID 2284039; active means hit-call score of the fitted dose curve at least 0.9, where 1 is the maximum;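 further: cell viability via live-cell protease substrate cleaved to fluorescent probe; cells exposed 24 h to medium preincubated 2 h with alginate-water beads without S9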). The procedure, abridged: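 VM7Luc4E2 cells, metabolism-negative arm: test chemicals (0.002–200 uM, 10 points) pre-incubated 2 h with alginate-water microspheres, then medium transferred to cells for 24 h. Viability read as protease-substrate cleavage to fluorescent probe; loss-of-signal, bidirectional fitting.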

Test [12] addresses Estrogen receptor (Homo sapiens) (UniProt P03372). Put plainly: CCTE_Deisenroth_AIME_384WELL_LUC_Shift: CCTE's 384-well Estrogen Receptor Transactivation Assay with AIME metabolic competence data shift (ERTA luciferase; difference in metabolism positive and negative), Deisenroth Lab (AID 2284041).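 Further: shift is response with S9 minus without S9 so positive means metabolism raised ER signal.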 The procedure, abridged: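 Here, parent compounds undergo 2 h phase I metabolism by PB/BNF-induced rat S9 before 24 h transactivation in VM7Luc4E2 cells; the curve models S9-positive minus S9-negative response over a 10-point series.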

Test [13] can be described thus: CCTE_Shafer_MEA_dev_firing_rate_mean: CCTE's Neural Network Formation Assay for Mean Firing Rate, Shafer Lab (AID 2284031). The procedure, abridged: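 Primary rat cortical neurons on 48-well, 16-electrode MEAs (PEI-coated, laminin at plating), exposed from day 0 with compound renewed at DIV 5 and 9. Spikes recorded DIV 5, 7, 9, 12; well-mean firing rate collapsed to trapezoidal AUC, loss-of-signal vs DMSO.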

Test [14] can be described thus: CCTE_Shafer_MEA_dev_per_burst_spike_percent: CCTE's Neural Network Formation Assay for Percent of Spikes in a Burst, Shafer Lab (AID 2284032). The procedure, abridged:
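Rat primary cortical neurons on 16-electrode MEA wells, dosed from plating day 0 for 12 days with renewal on DIV 5 and 9; spikes-in-bursts percentage averaged over bursting electrodes, collapsed as AUC across days 5, 7, 9, 12; loss direction versus DMSO.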

Test [15] can be described thus: CCTE_Shafer_MEA_dev_active_electrodes_number: CCTE's Neural Network Formation Assay for Number of Active Electrodes, Shafer Lab (AID 2284040; active means hit-call score of the fitted dose curve at least 0.9, where 1 is the maximum). In outline:
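Rat cortical primary cultures, 1.5 x 10^5 cells/well, PEI-coated MEA, laminin drop. Continuous exposure DIV 0–12; full media/compound change DIV 5, 9. Readout: electrodes with mean firing ≥5 spikes/min; AUC across days; loss vs DMSO.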

Test [16] in a line: CCTE_Shafer_MEA_dev_burst_rate: CCTE's Neural Network Formation Assay for Burst Rate, Shafer Lab (AID 2284042). The procedure, abridged: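 Primary rat cortical neurons on PEI-coated 48-well MEA plates (laminin added with cells at plating) (16 electrodes/well), exposed from plating to day 12, dosing renewed at DIV 5 and 9. Burst rate averaged over active electrodes, recorded DIV 5, 7, 9, 12, summarized as AUC; loss versus DMSO.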

Estrogen receptor (Homo sapiens), sequence (P03372 whole entry, looked up): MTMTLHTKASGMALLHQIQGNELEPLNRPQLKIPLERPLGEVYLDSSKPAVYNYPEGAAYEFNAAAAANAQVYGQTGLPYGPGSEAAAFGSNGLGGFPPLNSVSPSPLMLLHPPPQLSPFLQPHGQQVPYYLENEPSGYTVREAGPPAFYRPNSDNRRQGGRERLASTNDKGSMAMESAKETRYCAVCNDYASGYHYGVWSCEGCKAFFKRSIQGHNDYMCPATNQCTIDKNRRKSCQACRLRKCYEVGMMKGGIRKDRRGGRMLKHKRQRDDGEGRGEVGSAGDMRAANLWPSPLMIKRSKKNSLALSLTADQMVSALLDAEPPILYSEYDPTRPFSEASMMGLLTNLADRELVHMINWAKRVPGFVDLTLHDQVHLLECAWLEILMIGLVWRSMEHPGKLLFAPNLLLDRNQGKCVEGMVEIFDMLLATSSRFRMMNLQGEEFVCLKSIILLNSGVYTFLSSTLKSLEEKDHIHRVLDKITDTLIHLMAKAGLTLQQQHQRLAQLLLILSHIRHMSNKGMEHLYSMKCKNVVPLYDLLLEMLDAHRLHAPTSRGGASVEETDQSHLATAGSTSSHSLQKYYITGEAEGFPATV

For the molecule `CN1CCCC1=O`, the molecule was classed as inactive in test [1], in test [2], in [3], in [4], in test [5] and in test [6]. Moreover, the result in test [7], in test [8], in [9], in test [10], in test [11] and in test [12] was inactive.

Consider `Clc1cc(Cl)c(Cl)cc1Cl`, for which the outcome in [1], in test [2], in [3], in test [4], in [5] and in [6] was inactive. In addition, the call in test [7], in test [8], in [10] and in test [12] was inactive.

`CC(=O)Oc1ccccc1C(=O)O`: the call in [1], in [2], in [3], in test [4], in test [5] and in [6] was inactive. In addition, the molecule was classed as inactive in test [7], in test [8], in [13], in test [14], in [10] and in test [15]. Besides, the result in test [12] and in [16] was inactive.

Broadly, the AC50 is the concentration at which the activity in the assay is half-maximal. Turning to `CNCc1cc(F)ccc1Oc1ccc(Cl)c(Cl)c1`, the result in test [1], in test [2], in test [4], in test [5], in test [6] and in test [7] was inactive. The outcome in test [8], in test [9] and in test [12] was inactive. The half-maximal activity concentration (AC50) in test [3] is 32.6 µM (active); in test [11], 19.8 µM (active).

Consider `NS(=O)(=O)c1cc2c(cc1Cl)NCNS2(=O)=O`, for which the molecule was called inactive in test [1], in test [2], in test [3], in [4], in test [5] and in test [6]. Also, the outcome in [7] was inactive.

In the case of `CC(C)(C)c1cc(O)c(C(C)(C)C)cc1O`, the outcome in test [1], in [2], in test [4] and in test [7] was inactive. For the same molecule, the concentration at half-maximal activity (AC50) in test [3] was 4.33 µM (active); in [6] it was 31.7 µM (active).

Consider `Cc1ccc(C)c(O)c1C`, for which the AC50 was 32.4 µM (active) in test [1], 29.3 µM (active) in test [2], 33.9 µM (active) in test [6] and 31.6 µM (active) in test [7]. The result in test [3], in [4], in test [5], in test [8], in test [9] and in test [10] was inactive. Besides, the outcome in [11] and in test [12] was inactive.

Regarding `C=CCc1ccc(O)c(OC)c1`, the molecule was called inactive in test [1], in [2], in [3], in [4], in [5] and in [6]. Besides, the outcome in [8], in test [13], in test [14], in test [9], in [10] and in test [11] was inactive. In addition, the outcome in test [15], in test [12] and in test [16] was inactive. Also, the AC50 in test [7] is 20 µM (active).

Turning to `C[Si]1(C)O[Si](C)(C)O[Si](C)(C)O[Si](C)(C)O1`, the call in [1], in [2], in [3], in test [4], in test [5] and in test [6] was inactive. For the same molecule, the outcome in [7], in [8], in test [13], in [14], in test [10] and in test [11] was inactive. For the same molecule, the outcome in [15], in test [12] and in test [16] was inactive.

Turning to `CC(=O)C(C)=CC1C(C)=CCCC1(C)C` (stereo not drawn), the AC50 in test [1] and in [7] was 20 µM (active) in each case. The molecule was called inactive in test [2], in [3], in [4], in test [5] and in test [6].

As to `O=C(O)CCCCC(=O)O`, the molecule was classed as inactive in test [1], in test [2], in test [3], in [4], in [5] and in [6]. Moreover, in [7], the molecule was called inactive.

Turning to `Nc1ccccc1N`, the call in [1], in test [2], in [3], in [4], in test [5] and in [6] was inactive. In test [7], the call was inactive.

For `CN[C@H]1CC[C@@H](c2ccc(Cl)c(Cl)c2)c2ccc(S(N)(=O)=O)cc21`, the half-maximal activity concentration (AC50) in [1] is 31.6 µM (active); in test [4], 29.9 µM (active); in test [7] it was 32 µM (active). In addition, the outcome in [2], in test [3], in test [5] and in [6] was inactive.

Turning to `COc1ccc2c(c1)c(CC(=O)O)c(C)n2C(=O)c1ccc(Cl)cc1`, the molecule was classed as inactive in test [1], in test [2], in test [3], in test [4], in [5] and in test [6]. Moreover, the result in test [7] was inactive.

As for `Cc1ccc2ncccc2c1`, the result in test [1], in test [2], in [3], in test [4], in test [5] and in test [6] was inactive. Besides, the outcome in test [7], in test [8], in [9], in [10] and in test [12] was inactive.

For `FC(F)(F)C(F)(F)C(F)(F)C(F)(F)C(F)(F)C(F)(F)CCI`, the molecule was classed as inactive in test [1], in test [2], in [3], in test [4], in test [5] and in test [6]. Besides, the molecule was classed as inactive in test [7], in test [13], in test [14], in test [15] and in test [16].

With `Nc1nc(N)c2nc(CNc3ccc(C(=O)N[C@@H](CCC(=O)O)C(=O)O)cc3)cnc2n1`, the call in test [1], in test [2], in [3], in test [4], in [5] and in [6] was inactive. Also, in [7], the call was inactive.

For the molecule `Nc1ccc2c(c1)C(=O)c1ccccc1C2=O`, the result in test [1], in [2], in test [3], in test [4], in [5] and in test [6] was inactive. Moreover, the outcome in test [7] and in [9] was inactive. The AC50 in [8] is 72.1 µM (active); in [10], 11.2 µM (active); in [12], 3.51 µM (active).

Consider `Cc1ccc(C(C)C)c(O)c1`, for which, in test [1], the AC50 is 20 µM (active). Further, the molecule was classed as inactive in test [2], in [3], in test [4], in [5], in test [6] and in test [7]. Besides, the outcome in test [8], in test [10] and in test [12] was inactive.

The record behind these values is PubChem BioAssay (EPA / NIEHS).
